A selection: hits, their analogues and other compounds. The true share with any hit is near 2.3%.
Tau ThT inhib = blocks human tau fibril formation measured by thioflavin T; recombinant tau K18 P301L, heparin-induced fibrillization, ThT fluorescence; Potency, µM (series often up to 57.4 µM), inactives show top-dose activity, negative = inhibition, hits mostly inhibitors; hit rate 2.1% among 270,000; further: potency means the concentration at half of the fitted maximal effect; nearly all actives have a fitted effect of over 55% in size
Target sequence (P10636 561-689 P618L limits assumed): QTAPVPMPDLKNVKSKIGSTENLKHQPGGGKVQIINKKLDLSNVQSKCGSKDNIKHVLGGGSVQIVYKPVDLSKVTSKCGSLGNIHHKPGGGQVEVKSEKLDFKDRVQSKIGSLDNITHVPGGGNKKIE
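Heparin-induced (20 uM) aggregation of recombinant human K18 P301L tau, 15 uM unlabeled with 0.24 uM labeled, pH 7 acetate buffer, 6 hr at 37 C with compound. Fibrils quantified by 30 uM ThT fluorescence after 1 hr ambient incubation.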
Coupling enz = coupling enzyme interference in Giardia aldolase counter-screen. activity change, negative = inhibition, % at 58.2 µM, hits read low. coupling enzyme system counterscreen, AmpLite Red fluorescence. hit rate 0.67% among 290,000; in the data active means activity change below about -30%
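Compounds tested against the coupling enzymes alone at 57.5 uM final; readout was AmpLite Red fluorescence (525/598 nm) after 20 min at RT.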
Tau fluor counter = counter-screen for tau fibril formation inhibitors | tau K18 P301L (four-repeat tau fragment) Alexa594 fluorescence, heparin fibrillization | Potency, µM (top dose mostly 57.7 µM), inactives show top-dose activity change, negative = decrease | AID 1463 | hit rate 0.93% among 280,000; further: potency means the concentration at half of the fitted maximal effect; nearly all actives have a fitted effect of over 55% in size
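Human K18 P301L tau (15 uM unlabeled plus 0.24 uM Alexa 594-labeled, final) in 100 mM sodium acetate pH 7 was mixed with compound and 20 uM heparin and incubated 6 hr at 37 C.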
Tau fibril FP = blocks human tau fibril formation measured by polarization; Potency, µM (titrated, usually from 57.7 µM), for inactives: at the top dose activity, negative = inhibition, most hits filed as inhibitors; K18 P301L tau heparin fibrillization, Alexa594 FP, 6 h; hit rate 0.39% among 280,000; AID 1468; P10636; further: potency means the concentration at half of the fitted maximal effect; nearly all actives have a fitted effect of over 55% in size
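Steps: dispense K18 P301L tau (15 uM plus 0.24 uM Alexa 594 tracer, final) in pH 7 sodium acetate; add compound; add heparin (20 uM final); incubate 6 hr, 37 C; add ThT (30 uM final); after 1 hr ambient, read FP.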
USP1 inh = blocks the human USP1/UAF1 deubiquitinase complex; O94782; recombinant USP1/UAF1, Ub-Rhodamine cleavage fluorescence; Potency, µM (top dose mostly 57.1 µM), for the others: at the highest dose activity change, negative = inhibition, usual class: inhibitors; hit rate 0.23% among 390,000; further: potency means the concentration at half of the fitted maximal effect; nearly all actives have a fitted effect of over 60% in size
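USP1/UAF1 complex (1 nM) preincubated 15 min at room temperature with compound, then Ub-Rho substrate (150 nM final) added. Kinetic fluorescence at 480/540 nm over 6 reads at 60 s intervals; 50 mM HEPES pH 7.8, 0.5 mM EDTA, 0.1 mg/ml BSA, 1 mM TCEP, 0.01% Tween-20.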
Numbers without * were called inactive; ? = inconclusive; / = not tested or not shown; [ ] = another dose, or the depositor's remark. Unless noted, the call rests on the fitted dose curve; in most records, active means well fitted curve in the direction sought with a large enough effect; inconclusive means small, poorly fitted or top-dose-only effect, or another doubt; inactive means no such curve, though single readings can be large; an effect the other way counts as inactive or inconclusive. On the % scale 0 is the no-effect control and ±100 the full control effect.

SMILES	Tau ThT inhib	Coupling enz	Tau fluor counter	Tau fibril FP	USP1 inh
O=C(Cn1cnc([N+](=O)[O-])c1)Nc1cc(Oc2ccc(Cl)cc2Cl)cc([N+](=O)[O-])c1	?	-2	4.5µM*[quencher]	?	-23%
CC(=O)C1=C(O)C(=O)N(CCCN2CCOCC2)C1c1ccccc1[N+](=O)[O-] (stereo not drawn)	25µM*	-21	?	?	-12%
CN(C)c1ccc(NC(=O)c2cn(-c3ccccc3)nc2-c2cccs2)cc1	?	-2	8.9µM*[quencher]	14%	-22%
COCC(=O)Nc1cc(Cl)ccc1C	-6%	0	-6%	-3%	9%
C#CC(N)CCC(=O)O (stereo not drawn)	-15%	/	-22%	?	/
COc1ccc2cc(CNc3ccccc3)c(=O)n(CC(=O)Nc3ccc(C(C)=O)cc3)c2c1	5%	/	13µM*[quencher]	-8%	?
CCc1cc(-c2n[nH]c(C)c2-c2ccccc2Cl)c(O)cc1OC	/	-35*	/	/	-12%
C[N+]1(C)CCC(=C2c3ccccc3CC(=O)c3sccc32)CC1	11%	/	3%	2%	28µM*
CC(=O)c1ccc(NC(=O)CC2Nc3cccc4cccc(c34)NC2=O)cc1 (stereo not drawn)	14µM*	-31*	25µM*[quencher]	?	-23%
COc1ccc(-c2cn3cc([N+](=O)[O-])ccc3n2)cc1OC	4.5µM*	-4	-22%	7%	-21%
C[C@@]12C=Cc3occc3[C@H]1CC[C@]13CC(=O)[C@@H](CC[C@H]12)C3	/	-2	/	/	/
O=[N+]([O-])c1ccc(/C=N/Nc2ccc3ccccc3c2)o1	3.2µM*	2	3.5µM*[quencher]	?	-20%
CCC(C)NC(=O)CSc1nc2cc3c(cc2c(=O)n1Cc1ccc(C(=O)NCCc2ccc(OC)c(OC)c2)cc1)OCO3 (stereo not drawn)	-8%	/	-4%	-7%	/
O=C(Nc1ccc(F)cc1)C1CCCN(S(=O)(=O)c2ccc3[nH]c(=O)ccc3c2)C1 (stereo not drawn)	/	-3	/	/	?
NC(=O)c1ccc(N=Nc2c(O)c3ccccc3[nH]c2=O)cc1	0.5µM*	3	-19%	?	/
Cc1nc(NC(=O)c2ccccc2)sc1-c1csc(Nc2ccc(F)cc2)n1	11µM*	1	14µM*[quencher]	?	/
CC1=CC(C)(C)N2C(=O)C(=O)c3cc(OC(=O)c4ccco4)cc1c32	13µM*	-13	-28%	1%	-20%
O=C(Cc1cccs1)NC1C(=O)N2C(C(=O)[O-])=C(C[n+]3ccccc3)CSC12 (stereo not drawn)	16µM*	-2	-24%	?	/
COC(=O)c1sccc1S(=O)(=O)N1CCN(c2cc(Cl)ccc2C)CC1	-9%	/	-19%	-7%	-27%
CCOC(=O)CSc1nc(N)c(C(=O)Nc2ccc(N(C)C)cc2)s1	16µM*	0	?	7%	-16%
Nc1c(C(=O)N/N=C/c2ccc(Cl)cc2)cnn1-c1ccccc1	0%	-1	-2%	-2%	-9%
COc1ccc(NC(=O)C[C@H]2C(=O)N(C3CCCCC3)C[C@@H]2CSC)cc1	/	/	/	/	-7%
Cc1cc(C)nc(NS(=O)(=O)c2ccc(NC(=O)c3cccs3)cc2)n1	-2%	2	-7%	1%	3%
CN(C)/N=C/C=C1\CC/C(=C\c2ccc(F)c(F)c2)C1=O	/	/	/	/	-2%
COc1cccc([C@@H]2Oc3ccc(OC)cc3C(=O)[C@H]2OC(=O)NC2CCCC2)c1	-1%	-2	-10%	1%	/
SMILES	Tau ThT inhib	Coupling enz	Tau fluor counter	Tau fibril FP	USP1 inh
Cc1cc(C)cc(N2CCn3c2nc2c3c(=O)n(C/C=C/c3ccccc3)c(=O)n2C)c1	-4%	/	-10%	-7%	8%
O=C(Nc1ccccc1)N(O)c1ccc(Cl)cc1	25µM*	0	-20%	?	-13%
CN(C)CCN1CCc2ccccc21	?	-43*	-13%	-10%	-23%
CN(C)CCCOc1c2ccccc2n(Cc2ccccc2)[n+]1[O-]	/	-1	/	/	/
O=[N+]([O-])c1ccc(NN=Cc2cccc(O)c2)nc1	/	/	/	/	-22%
O=C(O)C(C(=O)/C=C/c1ccco1)=C1SCCS1	16µM*	3	-16%	?	-8%
CC(=O)[C@@H]1[C@H]2[C@H](C(=O)[C@H]3OC[C@@H]2O3)[C@H]2C=Cc3ccccc3N21	16µM*	-17	?	?	/
COC(=O)C/C=C\[C@H](C)[C@@H](OCc1ccccc1Br)C(C)C	-7%[11.5 µM]	0	-7%[11.6 µM]	-3%[11.6 µM]	/
O=C(CSC1=NCCS1)NC(NC(=O)CSC1=NCCS1)c1ccccc1	-15%	1	-7%	-6%	-12%
COc1ccc(-c2nc3c4ccccc4n(CC(=O)Nc4ccc(C(C)C)cc4)c(=O)n3n2)cc1	3%	/	1%	-1%	-16%
O=C(Cc1cccs1)NCCSc1c(-c2ccc(Cl)cc2)[nH]c2ccccc12	-15%	-6	7.1µM*[quencher]	-14%	-23%
O=C(COC(=O)c1cc2ccccc2oc1=O)Nc1ccc(F)cc1F	-15%	4	-12%	-14%	-5%
COc1ccc(Nc2nc3ccccc3nc2-n2nc(C)cc2C)cc1	-8%	0	?	10%	-14%
CCOc1cc2c(C#N)c(N3CCCC3)nc(N)c2c(N)n1	/	/	/	/	-26%
Clc1ccccc1-c1nccc(NCCN2CCOCC2)n1	/	1	/	/	/
COc1ccc(Nc2nc(-c3c(C)nc4ncccn34)cs2)cc1	8.9µM*	-12	?	-2%	-24%
N#C/C(=N\Nc1cccc([N+](=O)[O-])c1)C(=O)c1ccc(Br)cc1	10µM*	12	?	14%	-20%
C=CCN(c1ccccc1OC)S(=O)(=O)c1cccc(C(=O)OCC(=O)c2c(N)n(C)c(=O)n(C)c2=O)c1	/	/	/	/	-19%
Cc1cc(C)cc(NC(=O)CSc2nc(=O)[nH]c3c2CCC3)c1	?	/	-24%	?	-20%
CCOC(=O)N1CCC2(CC1)C(C#N)=C(N)Oc1n[nH]c(C)c12	-10%	0	-8%	1%	-12%
O=C(/C(=C/O)N=Nc1ccccc1)c1cccs1	28µM*	-2	-14%	5%	-15%
COc1ccc(N2Nc3n[nH]c(N)c3N2)cc1	8.9µM*	-3	?	12%	-11%
COCCNC(=S)Nc1ccc2nc(N3CCOCC3)cc(C)c2c1	/	1	/	/	?
CCOC(=O)C1=C(CC)Nc2ccccc2N=C1NC(=O)Nc1ccc(Cl)c(Cl)c1	?	-4	?	13µM*	-21%
FC(F)c1nc2ccccc2[nH]1	-13%	3	9%[2.34 µM]	10%[2.34 µM]	-4%
COc1cc(-c2ccc(NC(C)=O)c(OC)c2)ccc1NC(C)=O	-10%	-1	-12%	-1%	-23%
COC(=O)CCCC1=CC2=CC(=O)C(C)(OC(=O)c3cccs3)C(=O)C2=CN1c1ccccc1 (stereo not drawn)	-14%[11.5 µM]	-11	-9%[11.6 µM]	-4%[11.6 µM]	?
O=C(O)COc1ccccc1/C=N/Nc1ccc(S(=O)(=O)Nc2ccc(Cl)cc2)cc1[N+](=O)[O-]	14µM*	7	?	?	-12%
